Data as given in PubChem BioAssay (NCATS).
Results filed as inconclusive are left out. A number with no mark means an inactive call. Calls of active or inactive are those of the source. Calls come from the whole dose curve; as a rule, active = well fitted cell-killing curve with a large enough effect; inconclusive = small, poorly fitted or top-dose-only effect; inactive = flat fitted curve, though single readings scatter.

assay: Cell Viability - LYMP2-019 (AID 973); conditions: LYMP2-019 lymphoblastoid cell line viability; series mostly up to 92.2 µM; activity change, negative = cytotoxicity: at the top concentration; note: nearly all actives have a fitted effect of over 55% in size;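 for activity change, negative = cytotoxicity: 0% = DMSO alone and full effect = 92 µM tetraoctylammonium bromide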
Text: NIH Chemical Genomics Center [NCGC]
NIH Molecular Libraries Screening Centers Network [MLSCN]
National Institutes of Environmental Health Sciences [NIEHS]
National Toxicology Program [NTP]
We have developed a 1536-well cell-based assay for quantitative high throughput screening (qHTS) against a number of cell lines to determine in vitro cytotoxicity of small molecules. This particular assay uses a human lymphoblastoid cell line (LYMP2-019) purchased from Coriell Institute for Medical Research.
NCGC Assay Protocol Summary:
The CellTiter-Glo luminescent cell viability assay (Promega) is a homogeneous method to measure the number of viable cells in culture. The end point readout of this assay is based on quantitation of intracellular ATP, an indicator of metabolic activity, using the luciferase reaction. Luciferase catalyzes the oxidation of beetle Luciferin to oxyluciferin and light in the presence of ATP. The luminescent signal is proportional to amount of ATP present.
Using the CellTiter-Glo luminescent cell viability assay, the amount of cellular ATP was measured in the lymphoblastoid cell line with complete culture medium following compound treatment for 24 hours. The assay was performed in opaque white Kalypsys 1536-well plates. In the screen, tetraoctylammonium bromide was used as positive control. Library compounds were measured for their ability to cause acute toxicity in the cell line, as reflected by a decrease in intracellular ATP levels, in a concentration-dependent manner. […] AC50 values were determined from concentration-response data modeled with the standard Hill equation.
qHTS protocol for CellTiter Glo lymphoblastoid cellular assay
[Step] [Parameter] [Value] [Description]
1. Reagent; 5 uL; 2500 lymphoblastoid cells/well
2. Time; 5 hr; 37 C incubation
4. Controls; 23 nL; Tetraoctylammonium bromide 6.4pM to 92 uM
5. Time; 24 hr; 37 C incubation
6. Reagent; 5 uL; CellTiter Glo reagent
7. Time; 30 min; Room Temperature
8. Detection; Luminescence; Viewlux plate reader
Keywords: cell viability, cytotoxicity, lymphoblastoid cell line, luminescence, NTPHTS, NTPHTS_NCGC, NIEHS, DSSTox, MLSMR, MLSCN, NIH Roadmap, qHTS, NCGC
Potency is the fitted concentration of half-maximal effect.

Compared with OCCOc1ccccc1, Oc1ccccc1-c1ccccc1 is lower in “activity change, negative = cytotoxicity” value: 0.639% for the first, -8.03% for the second.

Going from CNCC(O)c1ccc(O)cc1 (stereo unspecified) to NCC(O)c1ccc(O)cc1 (stereo unspecified), the “activity change, negative = cytotoxicity” value falls from 3.62% to -6.11%.

Compared with CCOP(=S)(OCC)Oc1cc(C)nc(C(C)C)n1, CCCC(C)(COC(N)=O)COC(=O)NC(C)C (stereo unspecified) is lower in “activity change, negative = cytotoxicity” value: -1.59% for the first, -8.26% for the second.

Compared with Oc1ccc(Cl)cc1Cc1ccccc1, c1ccc2c(c1)Nc1ccccc1S2 is higher in “activity change, negative = cytotoxicity” value: -7.54% for the first, -4.72% for the second.

With Oc1cccc2cccnc12 the Potency was 10 µM (active).
With CC(=O)Oc1ccccc1C(=O)Nc1ncc([N+](=O)[O-])s1 the Potency was 31.6 µM (active).
For N[C@@H](Cc1ccc(N(CCCl)CCCl)cc1)C(=O)O, the Potency was 39.8 µM (active).
